This is part of a sample that, as a whole, favours compounds with a hit. Of some 79,000 tested, about 15% had one in any assay. Values without a mark were called inactive. Active and inactive are the calls of the source. No stated cut-off is given here; in the data, active means growth inhibition above about 70%; inactive means the rest.
What was measured:
[1] = NCI Yeast Anticancer Drug Screen. Data for the rad50 strain (AID 155);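 further: 0% = growth of vehicle-only cultures of the same strain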; conditions: S. cerevisiae rad50 strain growth inhibition; at 50.0 µM; active compounds read high
Summary of the method: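 A DNA repair-deficient yeast mutant serves as the test organism; compound-induced growth inhibition is calculated against vehicle-treated cells.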

[2] = NCI Yeast Anticancer Drug Screen. Data for the mec2-1 strain (AID 157); conditions: S. cerevisiae mec2-1 strain, at 50.0 µM, active compounds read high
Summary of the method: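 Compounds were applied to mec2-1 yeast cells. Their growth was then compared with that of vehicle-treated cultures to give growth inhibition.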

[3] = NCI Yeast Anticancer Drug Screen. Data for the sgs1 mgt1 strain (AID 161);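 further: 0% = growth of cultures given vehicle only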; conditions: S. cerevisiae sgs1 mgt1 strain, at 50.0 µM, active compounds read high
Summary of the method: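 Percent growth inhibition was derived by comparing compound-exposed mutant yeast with vehicle-exposed cultures. The strain carries alterations in DNA damage repair.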

[4] = NCI Yeast Anticancer Drug Screen. Data for the cln2 rad14 strain (AID 165);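 further: 0% = growth equal to vehicle treated cultures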; conditions: S. cerevisiae cln2 rad14 strain, at 50.0 µM, active compounds read high
Summary of the method: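 Strain: cln2 rad14 yeast, altered in cell cycle control and DNA damage repair. Read-out: growth inhibition vs vehicle.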

[5] = NCI Yeast Anticancer Drug Screen. Data for the bub3 strain (AID 167); conditions: S. cerevisiae bub3 mutant strain, at 50.0 µM, active compounds read high
Summary of the method: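 Inhibition values come from growth of compound-treated mutant yeast normalised to vehicle-treated controls.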

[6] = NCI Yeast Anticancer Drug Screen. Data for the mlh1 rad18 strain (AID 175); conditions: S. cerevisiae mlh1 rad18 strain growth inhibition; at 50.0 µM; active compounds read high
Summary of the method: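 A repair-deficient yeast strain is exposed to test compound, and growth is scored relative to vehicle-treated controls.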

Row | Compound | growth inhibition [1] | growth inhibition [2] | growth inhibition [3] | growth inhibition [4] | growth inhibition [5] | growth inhibition [6]
1 | N#Cc1ccncc1 | 22.3% | -24.1% | 23.9% | -3.75% | 7.35% | 16%
2 | COP12(OC)NC(=O)OC1(C(F)(F)F)c1ccccc1O2 (centres undefined) | -14.9% | -4% | -23.9% | -5.15% | -28% | -39%
3 | c1ccc(CC[n+]2cccc3ccccc32)cc1 | -3.8% | 11.2% | 3.95% | -26.3% | -8.1% | -6.85%
4 | C1N2CN3CN1CN(C2)C3.[Cu+2] | -15.4% | -9.85% | -14.7% | -8.5% | -15% | -6.9%
5 | Cc1ccc(C2=NOP(c3ccccc3)(c3ccccc3)(c3ccccc3)C2)cc1 | 19.5% | 2.7% | 39% | -37.8% | 23.6% | 23.9%
6 | S=C(SSC(=S)N(Cc1ccccc1)Cc1ccccc1)N(Cc1ccccc1)Cc1ccccc1 | -1.7% | 11.6% | 2.95% | -14.3% | -20.6% | 12%
7 | CC(CC(C#N)(c1ccccc1)c1ccccc1)[N+]1(C)CCCCCCC1 (centres undefined) | 11.9% | 1.2% | 2.85% | 1.65% | 1.35% | 19%
8 | N.N.N.N.N.O=C([O-])CCl.[Co+3].[O-][Cl+3]([O-])([O-])[O-] | -21.4% | -7.45% | -33.5% | -0.1% | -16.6% | -31.4%
9 | O=C(Nc1ccc([As](=O)(O)O)cc1)Nc1cccc(Cl)c1Cl | 37.9% | 36.3% | -8% | 0.3% | 44.1% | 34.9%
10 | CCCCCCCCCCBr | 30.4% | 17.2% | -12.4% | 25.1% | 17.1% | -37.6%
11 | Cc1cccc(-n2c(C)nc3ccccc3c2=O)c1C | -15.2% | -1.1% | -3.35% | -2.6% | -0.6% | -13.1%
12 | CC(C)C(=O)OCC1CCCN2CCCCC12 (centres undefined) | 26.9% | 26.4% | 11.9% | 19.2% | 30.3% | -35.2%
13 | ICCCI | 0.6% | -29.8% | 16.1% | 3.8% | 19% | 3.2%
14 | O=c1[nH]c(O)c(N=Nc2ccc([N+](=O)[O-])cc2[N+](=O)[O-])c(=O)[nH]1 | 14.7% | 15.4% | 22.2% | 14.7% | -11.7% | 7.35%
15 | CCOP(=O)(OCC)Oc1cc(C)c(Cl)c(C)c1 | 10.2% | -16.7% | 4.15% | 18.4% | 16.9% | -8.35%
16 | C/C=C(\CC)C1(C)C(=O)NC(=O)NC1=O | 7.4% | 7.8% | -5.7% | 6.35% | 1.4% | -4.1%
17 | O=C(O)C(CSC(c1ccccc1)c1ccccc1)N1C(=O)c2ccccc2C1=O (centres undefined) | 47.9% | 36.4% | 46.4% | 43.3% | 29.1% | 44.7%
18 | Cc1ccc([As]=[As]c2ccc(C)cc2N)c(N)c1 (centres undefined) | -12.3% | -2.8% | -3.95% | -9.95% | 9.05% | -9.6%
19 | COC1OC2COC(c3ccccc3)OC2C2N=C(N)N([N+](=O)[O-])C12OS(C)(=O)=O (centres undefined) | -4.8% | -5.4% | -12.2% | -21.1% | -3.6% | 3.75%
20 | CN(Cc1cnc2nc(N)nc(N)c2n1)c1ccc(C(=O)NC(CCC(=O)NCC(P(=O)(O)O)P(=O)(O)O)C(=O)O)cc1 (centres undefined) | -12.6% | -28.2% | -28.9% | -28.1% | -15.8% | -20.1%
21 | CCOC(=O)C(C)(C)C(OP(=S)(OCC)OCC)=C(C)C | 4.6% | 12.4% | 12.7% | 23.8% | 18% | 7.15%
22 | O=C1NC(=S)NC(=O)C1=Cc1cccc2cc3ccccc3cc12 | 97.7% (active) | 98.8% (active) | 98.5% (active) | 93.3% (active) | 98.1% (active) | 97% (active)

Row | Compound | growth inhibition [1] | growth inhibition [2] | growth inhibition [3] | growth inhibition [4] | growth inhibition [5] | growth inhibition [6]
23 | CC(C)OP(=O)(OC(C)C)C(=O)Nc1cc(Cl)ccc1Cl | -23.5% | 14.6% | -6.35% | -31% | 15% | -0.15%
24 | CC1(C)C(=O)C=CC2(C)C3CCC4(C)C(O)CCC4(C)C3CCC12 (centres undefined) | 9.6% | -10.2% | 7.2% | -30.1% | 13.8% | 20.1%
25 | COc1ccc2c(c1O)[C@@]13C=C(O)C(=O)C=C1[C@@H](C2)N(C)CC3 | 40% | 4.6% | 11.6% | 23.6% | -2.6% | -47.9%
26 | COc1ccc(C(C)N)cc1 (centres undefined) | -47.4% | -5.3% | -10.4% | -11.2% | -4.3% | -2.9%
27 | O=c1[nH]c(=S)[nH]c(O)c1/C=C1\C=CC=N1 | -22.9% | -3.95% | -3.45% | 1.85% | 3.3% | -14.1%
28 | CN1CCc2c([nH]c3ccccc23)C1 | 18.4% | -7.3% | 20.6% | 17.2% | 1.2% | -45.1%
29 | CCOP(=O)(OCC)Oc1cc(C)c(SC)c(C)c1 | -6.45% | -24.4% | -0.6% | 9.25% | 19% | -16.8%
30 | COc1ccc(N2CC=C(c3ccccc3)OP2(=O)N2CC2)cc1 (centres undefined) | -20.4% | 25.9% | 5.9% | 18.2% | 0.95% | -7.7%
31 | [Pt].c1ccc([PH+](CC[PH+](CC[PH+](c2ccccc2)c2ccccc2)c2ccccc2)CC[PH+](c2ccccc2)c2ccccc2)cc1 (centres undefined) | 22.8% | 14.3% | 25.6% | 8.6% | 16.6% | 8.75%
32 | [CH3][Sn]([CH3])([CH3])[S]C(=S)N1CCOCC1 | 98.7% (active) | 90% (active) | 98.2% (active) | 94.2% (active) | 98.5% (active) | 98.5% (active)
33 | O=C(O)c1ccccc1O.[Cu] | -31.2% | -32.5% | -36.8% | -3.85% | -19.1% | -8.65%
34 | C1=C\CCC2SC2CC/1 (centres undefined) | 2.1% | -16.9% | -5.95% | -14.6% | 12.4% | -7.5%
35 | Cc1cc(N(CCCl)CCCl)ccc1C=N/C(C#N)=C(\N)C#N | 2.05% | -9.05% | -4.8% | -8.6% | -1.9% | -4.85%
36 | O=[N+]([O-])c1cc(/C=N\NC(=S)NC2CN3CCC2CC3)ccc1Cl (centres undefined) | 22.5% | -24.1% | 1.85% | 0.15% | 4.8% | 2.4%
37 | COc1ccc([As]=O)cc1[N+](=O)[O-] (centres undefined) | 13.2% | 1.15% | 11.1% | 14.2% | -19% | 8.2%
38 | CC(C)([N+](=O)[O-])S(=O)O | -9.15% | -14.2% | -22% | -1.05% | -5.4% | -0.65%
39 | N#C[CH2][Sn]([I])([c]1ccccc1)[c]1ccccc1 | -12.5% | 30.4% | 1.15% | 72% (active) | -0.25% | 1.9%
40 | CC(C)N(C(=O)SCC(Cl)=C(Cl)Cl)C(C)C | -2.95% | -15.8% | -0.35% | -3.05% | -12.3% | 30%
41 | Cc1cccc(N=Nc2ccc(N(C)C)cc2)c1 | -8.45% | -36.6% | 2.4% | -29.6% | -8.6% | -13.3%
42 | CCCCCCCCCC[C@@H](O)[C@@H]1CC[C@@H]([C@@H]2CC[C@@H]([C@@H](O)CCCCCCCCCC[C@H](O)CC3=CC(C)OC3=O)O2)O1 (some centres undefined) | -3.45% | -0.4% | 18.8% | 31% | -11.7% | -21.9%
43 | CSCC(NP1(=O)SC(NN=C(C)C)=NC1(C)C)C(=O)O (centres undefined) | 4.85% | -3.7% | -26.5% | 20.3% | 17.6% | -3.45%
44 | CC1OC(O[C@H]2C[C@@H](O)[C@]3(CO)[C@H]4[C@H](O)C[C@]5(C)[C@@H](C6=CC(=O)OC6)CC[C@]5(O)[C@@H]4CC[C@]3(O)C2)C(O)C(O)C1O (some centres undefined) | -6.7% | 1.15% | 5.05% | 20.9% | -1.2% | -47.5%

Reference: PubChem BioAssay (NCI)
